In PubChem BioAssay (NCATS) one finds Potency, outcome and activity change, negative = cytotoxicity data, which are given here for 34 molecules.

Structures are written as SMILES. Records with an inconclusive call do not appear. A number with no mark means an inactive call. Activity calls are given as the source filed them. Unless noted, the call rests on the fitted dose curve.

Experiment [1] is described as follows: Primary qHTS for inhibitors of SARS-S pseudo-typed particle cell entry (AID 1479145). Further: nearly all actives have a fitted effect of over 45% in size. Further: potency means the concentration at half of the fitted maximal effect.
A short description of experiment [2]: Primary qHTS for Huh7 cytotoxicity: counterscreen for inhibitors of MERS-S pseudotyped particle cell entry (AID 1479147). On activity change, negative = cytotoxicity: on the % scale 0 is the no-effect control and ±100 the full control effect. For orientation: Quantitative high-throughput screening tests each substance at several concentrations.
Experiment [3] in a line: Primary qHTS for inhibitors of MERS-S pseudo-typed particle cell entry (AID 1479149). Further: nearly all actives have a fitted effect of over 60% in size.
The nature of experiment [4]: Primary qHTS for Vero E6 cytotoxicity: counterscreen for inhibitors of SARS-S pseudo-typed particle cell entry (AID 1479150). On activity change, negative = cytotoxicity: on the % scale 0 is the no-effect control and ±100 the full control effect.
Experiment [5] in a line: Primary qHTS for inhibitors of La Crosse Virus (LACV) - induced cell death in SH-SY5Y cells (AID 1508616; active means well fitted curve in the direction sought with a large enough effect; an effect the other way counts as inactive or inconclusive;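 further: top concentration of the series differs between compounds; 0% = infected DMSO wells and 100% = uninfected DMSO wells; higher means more rescue of cells from virus-induced death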). In outline:
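Cytopathicity rescue screen: compounds pinned onto SH-SY5Y cells, which are then infected with LACV (MOI 0.01) and held 6 days at 37C. Percent activity is scaled between infected DMSO control and uninfected DMSO control.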

Experiment [6] deals with Calcium and integrin-binding protein 1 (Homo sapiens) (UniProt Q99828). Description: Primary qHTS for Identification of Calcium Integrin Binding Protein 1 (CIB1) Competitor (AID 1508620; active means well fitted curve in the direction sought with a large enough effect; an effect the other way counts as inactive or inconclusive; further: top concentration of the series differs between compounds; on the % scale 0 is the no-effect control and ±100 the full control effect). The gist of the method: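 Fluorescence polarization competition: GST-tagged CIB1 (1 uM final) preincubated with compound 15 min at room temperature, then FITC-labelled alphaIIb peptide (100 nM final) added. After 15 min at room temperature, polarization read at Ex 480/Em 540.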
Chain of Calcium and integrin-binding protein 1 (Homo sapiens) (Q99828 whole entry, looked up): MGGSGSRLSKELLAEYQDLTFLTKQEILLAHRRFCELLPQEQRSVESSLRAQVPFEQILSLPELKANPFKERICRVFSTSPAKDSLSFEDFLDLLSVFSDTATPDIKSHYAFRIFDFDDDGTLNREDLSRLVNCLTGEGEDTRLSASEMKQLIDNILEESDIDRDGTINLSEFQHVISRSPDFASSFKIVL

Turning to `CCOC(=O)NNc1ccc(N(CC)CC(C)O)nn1` (configuration not stated), the Potency result in experiment [1], in experiment [2], in experiment [3] and in experiment [4] was “inactive” each time.
For the molecule `Cc1c(NC(=O)c2cccnc2)c(=O)n(-c2ccccc2)n1C`, the Potency result in experiment [1], in experiment [2], in experiment [3] and in experiment [4] was “inactive” throughout.
Take `CC(CN(C)C)C(C)(O)Cc1ccc(Cl)cc1` (configuration not stated): the Potency result in experiment [1], in experiment [2], in experiment [3] and in experiment [4] was “inactive” throughout.
For `CC(C)C(=O)c1c(C(C)C)nn2ccccc12`, the Potency entry in experiment [1], in experiment [2], in experiment [3] and in experiment [4] was “inactive” in each case.
In the case of `CCOc1ccc(NC(=O)CC(C)O)cc1` (configuration not stated), the Potency entry in experiment [1], in experiment [2], in experiment [3] and in experiment [4] was “inactive” in each case.
Regarding `CC(=O)[C@@]1(O)CC[C@H]2[C@@H]3C[C@H](C)C4=CC(=O)C=C[C@]4(C)[C@@]3(F)[C@@H](O)C[C@@]21C`, the Potency entry in experiment [1], in experiment [2], in experiment [3] and in experiment [4] was “inactive” in each case.
For the molecule `C#C[C@]1(O)CC[C@H]2[C@@H]3CCc4cc(OC5CCCC5)ccc4[C@H]3CC[C@@]21C`, the Potency result in experiment [1], in experiment [2], in experiment [3] and in experiment [4] was “inactive” each time.
As to `OC[C@H]1O[C@@H](Oc2ccc(O)cc2)[C@H](O)[C@@H](O)[C@@H]1O`, the Potency entry in experiment [1], in experiment [2], in experiment [3] and in experiment [4] was “inactive” each time.
As for `CN(C)CCN(Cc1ccsc1)c1ccccn1`, the Potency result in experiment [1], in experiment [2], in experiment [3] and in experiment [4] was “inactive” in each case.
As for `CN(CC1(C)CCCO1)S(=O)(=O)c1ccc(Cl)c(S(N)(=O)=O)c1` (configuration not stated), the Potency result in experiment [1], in experiment [2], in experiment [3] and in experiment [4] was “inactive” in each case.
As for `Cc1ncc([N+](=O)[O-])n1CC(C)O` (configuration not stated), the Potency entry in experiment [1], in experiment [2], in experiment [3] and in experiment [4] was “inactive” in each case.
`CC(=O)NC[C@H]1CN(c2ccc(N3CCOCC3)c(F)c2)C(=O)O1`: the Potency result in experiment [1], in experiment [2], in experiment [3] and in experiment [4] was “inactive” each time.
Take `OC[C@H]1O[C@@H](n2cnc3c2NC=NC[C@H]3O)C[C@@H]1O`: the Potency entry in experiment [1], in experiment [2], in experiment [3] and in experiment [4] was “inactive” throughout.
`CC[N+](C)(CC)CCOC(=O)C1c2ccccc2Oc2ccccc21`: the Potency entry in experiment [1], in experiment [2], in experiment [3] and in experiment [4] was “inactive” each time.
Turning to `COc1nccnc1NS(=O)(=O)c1ccc(N)cc1`, the Potency entry in experiment [1], in experiment [2], in experiment [3] and in experiment [4] was “inactive” each time.
On to `CSCC[C@H](NC(=O)[C@H](Cc1ccc(OS(=O)(=O)O)cc1)NC(=O)[C@@H](N)CC(=O)O)C(=O)NCC(=O)N[C@@H](Cc1c[nH]c2ccccc12)C(=O)N[C@@H](CCSC)C(=O)N[C@@H](CC(=O)O)C(=O)N[C@@H](Cc1ccccc1)C(N)=O`, for which the Potency result in experiment [1], in experiment [2], in experiment [3] and in experiment [4] was “inactive” throughout.
As to `C[C@]12CC[C@H]3[C@@H](CCC4=CC(=O)CC[C@@H]43)[C@@H]1CC[C@@H]2OC(=O)CCc1ccco1`, the molecule was called inactive in experiment [5]. Besides, the Potency entry in experiment [6] was “inactive”.
Turning to `O=c1oc2ccccc2c(O)c1Cc1c(O)c2ccccc2oc1=O`, the molecule was classed as inactive in experiment [5].
Take `C[C@](O)(CS(=O)(=O)c1ccc(F)cc1)C(=O)Nc1ccc(C#N)c(C(F)(F)F)c1`: the Potency entry in experiment [6] was “inactive”.
For the molecule `CCOc1ccc(NS(=O)(=O)c2ccc(N)cc2)nn1`, the Potency result in experiment [2], in experiment [3] and in experiment [4] was “inactive” each time.
As for `CC(C)[C@H]1C(=O)N2CCC[C@H]2[C@]2(O)O[C@](NC(=O)[C@@H]3C[C@@H]4c5cccc6[nH]cc(c56)C[C@H]4N(C)C3)(C(C)C)C(=O)N12`, the Potency entry in experiment [1], in experiment [2] and in experiment [4] was “inactive” in each case.
For `CN1CCN2c3ncccc3Cc3ccccc3C2C1` (configuration not stated), the Potency result in experiment [2], in experiment [3] and in experiment [4] was “inactive” each time.
`CCCCCCCCCCOc1cc2c(=O)c(C(=O)OCC)c[nH]c2cc1OCC`: the outcome in experiment [2] and in experiment [3] was “inactive [at 5.34 µM]” in each case. For the same molecule, the activity change, negative = cytotoxicity in experiment [4] was 1.57% [at 5.34 µM].
Regarding `CCN[C@H]1CN(CCCOC)S(=O)(=O)c2sc(S(N)(=O)=O)cc21`, the Potency entry in experiment [1], in experiment [2] and in experiment [4] was “inactive” in each case.
Turning to `CN1C[C@@H]2C[C@H]1CN2c1cc2c(cc1F)c(=O)c(C(=O)O)cn2C1CC1`, the Potency result in experiment [1], in experiment [2] and in experiment [4] was “inactive” each time.
Turning to `Nc1ccc(S(=O)(=O)c2ccc(N)cc2)cc1`, the Potency result in experiment [1], in experiment [2] and in experiment [4] was “inactive” throughout.
For the molecule `COCCOC(=O)C1=C(C)NC(C)=C(C(=O)OC(C)C)C1c1cccc([N+](=O)[O-])c1` (configuration not stated), the Potency entry in experiment [1], in experiment [2] and in experiment [4] was “inactive” in each case.
`Nc1nc(Cl)nc2c1ncn2[C@@H]1O[C@H](CO)[C@@H](O)[C@@H]1F`: the Potency in experiment [1] is 20 µM (active). For the same molecule, the Potency result in experiment [2] and in experiment [4] was “inactive” in each case.
With `Cc1cc(OI)c(C(C)C)cc1-c1cc(C(C)C)c(OI)cc1C`, the Potency result in experiment [1], in experiment [2] and in experiment [4] was “inactive” in each case.
Take `Cc1cc(O)cc2c1O[C@](C)(CCC[C@H](C)CCC[C@H](C)CCCC(C)C)CC2`: the Potency result in experiment [2], in experiment [3] and in experiment [4] was “inactive” throughout.
With `O=C1CN(/N=C/c2ccc([N+](=O)[O-])o2)C(=O)N1`, the Potency result in experiment [1] and in experiment [4] was “inactive” in each case.
As to `Cc1cc2c(cc1S(N)(=O)=O)S(=O)(=O)CCC2`, the Potency result in experiment [1], in experiment [2] and in experiment [4] was “inactive” in each case.
As for `C=CC1=C(C(=O)O)N2C(=O)[C@@H](NC(=O)/C(=N\O)c3csc(N)n3)[C@H]2SC1` (stereo in doubt), the Potency entry in experiment [2], in experiment [3] and in experiment [4] was “inactive” in each case.
For the molecule `C[N+]1(C)[C@@H]2CC(OC(=O)[C@H](CO)c3ccccc3)C[C@H]1[C@@H]1O[C@@H]12` (some centres not stated), the Potency result in experiment [2], in experiment [3] and in experiment [4] was “inactive” throughout.
